Tests used:
Format in all cases: functional
Plasmodium falciparum [1] = assay: GSK_TCMDC: Inhibition of Plasmodium falciparum 3D7 in whole red blood cells, using parasite LDH activity as an index of growth. Test compounds present at 2uM
Plasmodium falciparum [2] = assay: GSK_TCMDC: Inhibition of Plasmodium falciparum Dd2 in whole red blood cells, using parasite LDH activity as an index of growth. Test compounds present at 2uM
HepG2 = assay: GSK_TCMDC: Percent inhibition of human HepG2 cell line. Test compounds present at 10uM.

Structure (SMILES): Cc1cc(Nc2ccc(OCc3ccccc3Cl)cc2)c2cc(Cl)ccc2n1.Cl
- Inhibition (Plasmodium falciparum [1]): 100%
- Inhibition (Plasmodium falciparum [2]): 58%
- Inhibition (HepG2): 33%

Structure (SMILES): Cc1cc(N[C@@H](CC(C)C)C(=O)NCCOc2ccccc2)nc(NCCOc2ccccc2)n1.O=C(O)C(F)(F)F
- Inhibition (Plasmodium falciparum [1]): 89%
- Inhibition (Plasmodium falciparum [2]): 6%
- Inhibition (HepG2): 0%

Structure (SMILES): Cc1cc(C)c(S(=O)(=O)N2CCCCC(c3cccc(C(F)(F)F)c3)=N2)c(C)c1
- Inhibition (Plasmodium falciparum [1]): 94%
- Inhibition (Plasmodium falciparum [2]): 95%
- Inhibition (HepG2): 0%

Structure (SMILES): CCC(=O)OC(CCN(CC)CC)(c1ccccc1)c1ccccc1
- Inhibition (Plasmodium falciparum [1]): 98%
- Inhibition (Plasmodium falciparum [2]): 6%
- Inhibition (HepG2): 30%

Structure (SMILES): Cn1cncc1CCN(Cc1ccc(-c2ccc(C(F)(F)F)cc2)cc1)C(=O)Cn1c(CCc2cccc(F)c2F)cc(=O)c2cccnc21
- Inhibition (Plasmodium falciparum [1]): 100%
- Inhibition (Plasmodium falciparum [2]): 97%
- Inhibition (HepG2): 44%

Structure (SMILES): COc1ccc2nccc([C@@H](O)CN3CCC(NCc4cc5c(cc4F)SCC(=O)N5)CC3)c2n1
- Inhibition (Plasmodium falciparum [1]): 96%
- Inhibition (Plasmodium falciparum [2]): 27%
- Inhibition (HepG2): 14%

Structure (SMILES): COc1ccc2ccccc2c1C=NN=c1cc(C)[nH]c2c(C)cccc12
- Inhibition (Plasmodium falciparum [1]): 100%
- Inhibition (Plasmodium falciparum [2]): 94%
- Inhibition (HepG2): 0%

Structure (SMILES): c1cncc(CNc2ncc(-c3ccsc3)c(-c3nccs3)n2)c1
- Inhibition (Plasmodium falciparum [1]): 81%
- Inhibition (Plasmodium falciparum [2]): 63%
- Inhibition (HepG2): 0%

Structure (SMILES): COc1ccc(CNCc2ccc(-c3ccc(-c4nc5ccccc5[nH]4)cc3)cc2)cc1.O=C(O)C(F)(F)F
- Inhibition (Plasmodium falciparum [1]): 100%
- Inhibition (Plasmodium falciparum [2]): 89%
- Inhibition (HepG2): 63%

Structure (SMILES): Cc1cccc2nc(-c3ccc(-c4cccc(CN5CCC(C(N)=O)CC5)c4)cc3)[nH]c12.O=C(O)C(F)(F)F
- Inhibition (Plasmodium falciparum [1]): 87%
- Inhibition (Plasmodium falciparum [2]): 16%
- Inhibition (HepG2): 9%

Structure (SMILES): CSc1c(CNCCCNc2cc(=O)c3ccccc3[nH]2)[nH]c2ccccc12
- Inhibition (Plasmodium falciparum [1]): 87%
- Inhibition (Plasmodium falciparum [2]): 21%
- Inhibition (HepG2): 0%

Structure (SMILES): Cc1cc(N2CCCC2)nc(Nc2ccc(NC(=O)c3ccc4c(c3)OCO4)cc2)n1
- Inhibition (Plasmodium falciparum [1]): 100%
- Inhibition (Plasmodium falciparum [2]): 67%
- Inhibition (HepG2): 26%

Structure (SMILES): CCNC[C@@H](O)[C@H](Cc1ccccc1)NC(=O)c1cc2c3c(c1)c(CC)cn3CCS(=O)(=O)N2C.O=CO
- Inhibition (Plasmodium falciparum [1]): 99%
- Inhibition (Plasmodium falciparum [2]): 65%
- Inhibition (HepG2): 0%

Structure (SMILES): COc1ccc(C2c3cc(OC)c(OC)cc3C(=NO)C2C)cc1OC (stereo not given)
- Inhibition (Plasmodium falciparum [1]): 90%
- Inhibition (Plasmodium falciparum [2]): 6%
- Inhibition (HepG2): 20%

Structure (SMILES): O=C(/C=C/c1ccc(Cl)c(Cl)c1)NCCCCCN1CCC(NC(=O)Nc2cccc(Cl)c2Cl)CC1
- Inhibition (Plasmodium falciparum [1]): 100%
- Inhibition (Plasmodium falciparum [2]): 35%
- Inhibition (HepG2): 99%

Structure (SMILES): CCCC(=O)Nc1ccc(Nc2nc(C)cc(N3CCCC3)n2)cc1
- Inhibition (Plasmodium falciparum [1]): 100%
- Inhibition (Plasmodium falciparum [2]): 46%
- Inhibition (HepG2): 31%

Structure (SMILES): CCCCCCCC/C=C\CCCCCCCC(=O)NCc1ccc(O)c(OC)c1 [OLVANIL]
- Inhibition (Plasmodium falciparum [1]): 96%
- Inhibition (Plasmodium falciparum [2]): 93%
- Inhibition (HepG2): 0%

Structure (SMILES): Cc1ccc2nc(C)cc(NC(=O)Nc3ccc(N(C)C)cc3)c2c1
- Inhibition (Plasmodium falciparum [1]): 100%
- Inhibition (Plasmodium falciparum [2]): 41%
- Inhibition (HepG2): 12%

Structure (SMILES): CC(C)(C)C(=O)Nc1ccccc1Oc1ccc(Cl)cc1
- Inhibition (Plasmodium falciparum [1]): 92%
- Inhibition (Plasmodium falciparum [2]): 96%
- Inhibition (HepG2): 54%

Structure (SMILES): O=C(C=Cc1ccc(Cl)c(Cl)c1)NCCCCCN1CCC(CCNC(=O)c2ccc3c(c2)OCO3)CC1
- Inhibition (Plasmodium falciparum [1]): 99%
- Inhibition (Plasmodium falciparum [2]): 2%
- Inhibition (HepG2): 35%

Structure (SMILES): CN(CCCNC(=S)NC12CC3CC(CC(C3)C1)C2)CCCNc1ccnc2cc(Cl)ccc12
- Inhibition (Plasmodium falciparum [1]): 100%
- Inhibition (Plasmodium falciparum [2]): 98%
- Inhibition (HepG2): 73%

Structure (SMILES): CCCCCCCN1CC[C@@H](CCCc2ccnc3ccc(OC)cc23)[C@@H](CNC)C1.O=C(O)C(=O)O
- Inhibition (Plasmodium falciparum [1]): 100%
- Inhibition (Plasmodium falciparum [2]): 95%
- Inhibition (HepG2): 25%

Structure (SMILES): N#Cc1ccc(/C=C/C(=O)NCCCCCN2CCN(C(=O)Nc3ccc(Cl)c(C(F)(F)F)c3)CC2)cc1
- Inhibition (Plasmodium falciparum [1]): 94%
- Inhibition (Plasmodium falciparum [2]): 0%
- Inhibition (HepG2): 42%

Structure (SMILES): CN(c1ccc(NC(=O)Nc2cc(C(C)(C)C)on2)cc1)c1ccnc(NCCOC(=O)Nc2cc(C(C)(C)C)on2)n1.O=C(O)C(F)(F)F
- Inhibition (Plasmodium falciparum [1]): 100%
- Inhibition (Plasmodium falciparum [2]): 54%
- Inhibition (HepG2): 59%

Structure (SMILES): O=c1c(NCCCN(Cc2ccc(F)cc2)c2ccccn2)c(NCc2cccnc2)c1=O
- Inhibition (Plasmodium falciparum [1]): 100%
- Inhibition (Plasmodium falciparum [2]): 92%
- Inhibition (HepG2): 0%

Structure (SMILES): O=C(Nc1ccc(Cl)c(Cl)c1)Nc1cc(C(F)(F)F)ccc1Cl
- Inhibition (Plasmodium falciparum [1]): 100%
- Inhibition (Plasmodium falciparum [2]): 85%
- Inhibition (HepG2): 0%

Structure (SMILES): CC(C)COc1ccc(Cl)cc1Cc1nc(-c2nc3ccc(CN4CCCC4)cc3[nH]2)co1.Cl
- Inhibition (Plasmodium falciparum [1]): 100%
- Inhibition (Plasmodium falciparum [2]): 66%
- Inhibition (HepG2): 50%

Structure (SMILES): Cc1cc(NC(=O)c2cc(Br)ccc2Cl)n(-c2nc(C)c(C)c(=O)[nH]2)n1
- Inhibition (Plasmodium falciparum [1]): 91%
- Inhibition (Plasmodium falciparum [2]): 83%
- Inhibition (HepG2): 54%

Structure (SMILES): CN1CCN(c2cc(NC(=O)Nc3ccc(-c4ccncc4)c(Cl)c3)ccc2Br)CC1
- Inhibition (Plasmodium falciparum [1]): 100%
- Inhibition (Plasmodium falciparum [2]): 99%
- Inhibition (HepG2): 23%

Structure (SMILES): COc1ccc(NC(=O)Nc2ccc(-c3ccccc3)cc2Cl)cc1N1CCN(C)CC1
- Inhibition (Plasmodium falciparum [1]): 90%
- Inhibition (Plasmodium falciparum [2]): 30%
- Inhibition (HepG2): 40%

Reference: ChEMBL document CHEMBL1157539, “Thousands of chemical starting points for antimalarial lead identification” (Nature, 2010)
